# Measured values published in PubChem BioAssay (NCI).
# The panel holds about 83,000 compounds, 20% with a hit somewhere; the sample as a whole holds those more often.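 In brief: 96-well plates, 48 h treatment, single concentration, percent growth endpoint.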 Unmarked numbers belong to inactive results. Active and inactive are the calls of the source. The calls were made as follows: active = growth percent below 10; inactive = the rest.
# How the values were obtained:
# Experiment in all cases: NCI-60 one-dose screen, 48 h (100 = growth as untreated, 0 = no growth, -100 = all killed)
# Details in all cases: 10 µM unless noted
# [1] = tested on: SK-MEL-2 melanoma
# [2] = tested on: EKVX NSCLC
# [3] = tested on: SN12C renal
# [4] = tested on: UO-31 renal
# [5] = tested on: TK-10 renal
# [6] = tested on: ACHN renal
# [7] = tested on: CAKI-1 renal
# [8] = tested on: A498 renal
# [9] = tested on: CCRF-CEM leukemia
# [10] = tested on: MOLT-4 leukemia
# [11] = tested on: SR leukemia
# [12] = tested on: RPMI-8226 leukemia
# [13] = tested on: OVCAR-8 ovarian
# [14] = tested on: OVCAR-5 ovarian
# [15] = tested on: OVCAR-4 ovarian
# [16] = tested on: SK-OV-3 ovarian
# [17] = tested on: IGROV1 ovarian
# [18] = tested on: OVCAR-3 ovarian
# [19] = tested on: HS 578T breast
# [20] = tested on: NCI/ADR-RES ovarian
SMILES,growth [1],growth [2],growth [3],growth [4],growth [5],growth [6],growth [7],growth [8],growth [9],growth [10],growth [11],growth [12],growth [13],growth [14],growth [15],growth [16],growth [17],growth [18],growth [19],growth [20]
CC(C)=CCC[C@](C)(O)C1CC[C@]2(C)[C@@H]1CC[C@@H]1[C@@]3(C)CC/C(=N\OCCC#N)C(C)(C)[C@@H]3CC[C@]12C (stereo not given in full),100%,72.4%,80%,60.5%,105%,90.3%,77.5%,72.8%,75.8%,77.5%,61.6%,36%,85.1%,99.1%,79.9%,84.3%,97.4%,93.2%,92.9%,97.7%
CCOc1cc(\C=N/N=C(N)/C(N)=N\N=C/c2ccc(O)c(OCC)c2)ccc1O,126%,106%,101%,88.7%,127%,96.5%,94.5%,106%,49.7%,59.2%,88.8%,94.8%,67.9%,115%,105%,113%,129%,113%,113%,98.7%
COC(=O)c1nc(-c2ccccc2)oc1S(=O)(=O)NCC(c1ccc(Cl)cc1)N1CCCCC1 (stereo not given),93.8%,104%,75.5%,61.2%,67.3%,68.2%,49.4%,96.4%,-19.2% (active),1.79% (active),-3.58% (active),20%,57%,90.8%,89.3%,95.5%,56.5%,57.5%,100%,89%
CC(CN)[C@@H]1CC[C@]2(CO)CC[C@]3(C)[C@H](CC[C@@H]4[C@@]5(C)CCC(NCCO)C(C)(C)[C@@H]5CC[C@]43C)[C@@H]12 (stereo not given in full),94.4%,73%,80.1%,69.7%,93.4%,95%,59.9%,87.2%,6.44% (active),18.3%,-21.5% (active),0.0868% (active),75.8%,84.2%,77.3%,100%,71.4%,53.1%,58.7%,91.1%
Brc1ccc(-c2nn(-c3ccccc3)cc2-c2nn[nH]n2)s1,96.2%,83.5%,80%,52.8%,102%,89.5%,88.1%,65.7%,90.9%,99.1%,87.4%,89.5%,96.3%,108%,92.7%,98.2%,102%,96.5%,89.9%,103%
CN1CCN(c2ccc(Nc3ncc4[nH]c(=O)n(Cc5ccccc5N)c4n3)cc2)CC1,104%,102%,86.5%,62.5%,86.4%,89.9%,66.4%,66.4%,96.4%,93.4%,91%,105%,98.4%,79.1%,93.6%,81.3%,77.6%,102%,69.8%,102%
COc1cc(-c2ccc(-c3ccc(C(=N)N)s3)s2)cc(OC)c1OC,70%,74.4%,60%,67.1%,82.8%,2.6% (active),41.7%,84.5%,-7.27% (active),4.68% (active),-20.7% (active),-34.7% (active),13.9%,64.6%,45.1%,85%,71.7%,3.44% (active),44.1%,77.9%
O=c1[nH]c(CN2CCN(c3ccccc3)CC2)nc2c(Br)cc(Br)cc12,91.2%,96.3%,110%,77.8%,120%,101%,99.7%,121%,88.9%,89.6%,3.49% (active),96.6%,104%,95.3%,105%,96.4%,29.4%,103%,91.7%,104%
COc1ccc2c(O)cc3c(c2c1)[C@H](CCl)CN3C(=O)c1cc2cc(NC(=O)CCN3CCOCC3)ccc2[se]1,-84.3% (active),-59.3% (active),-88.1% (active),-46.9% (active),-32.2% (active),-1.81% (active),-26.3% (active),-90.9% (active),76%,74.2%,52.5%,79.7%,-98.1% (active),-44.6% (active),-25.4% (active),-42% (active),-60.1% (active),-7.3% (active),5.52% (active),-34.4% (active)
O=C(OCC(O)C(=O)NC12CC3CC(CC(C3)C1)C2)c1cccc(Br)c1 (stereo not given),103%,96.4%,102%,84.9%,109%,101%,96.2%,94.4%,81.9%,87%,84.9%,94.6%,95.9%,101%,98.2%,102%,103%,109%,95.7%,101%
Cn1cc(-c2nc(-c3c[nH]c4ccncc34)cs2)c2cc(F)ccc21,-58.7% (active),-75.4% (active),-87.9% (active),-93.2% (active),-49.3% (active),-99.6% (active),-90.9% (active),-63.5% (active),-41.6% (active),-58.3% (active),-36.8% (active),-36.5% (active),-60.1% (active),-91.1% (active),-54.4% (active),62.1%,-87.2% (active),-94.7% (active),-44.9% (active),-73.7% (active)
O=c1cc(-c2nccc3c2[nH]c2ccccc23)c2cc(Cl)ccc2o1,30.2%,62.1%,62.4%,58.1%,85.3%,47.3%,54.6%,31.8%,31.2%,44.3%,15.2%,39.3%,54.4%,111%,56.6%,41.3%,61.3%,7.46% (active),37.3%,33.4%
C=C(C)Cn1c(SCC(=O)c2cccs2)nc2sc3c(c2c1=O)CCCC3,92.3%,77.1%,64.5%,58.6%,87.5%,44.3%,53.8%,72.1%,40%,41.9%,44%,50.7%,49%,71.2%,73.4%,79.1%,55.1%,64.5%,65.3%,43.9%
[2H]C([2H])([2H])Oc1c(F)cccc1/C=C/C(=O)/C=C(O)/C=C/c1cccc(F)c1OC([2H])([2H])[2H],101%,107%,93.4%,97.8%,114%,104%,103%,109%,90.9%,77.7%,94.8%,99.2%,87%,104%,89.1%,117%,101%,108%,112%,92.4%
C=CCn1c(SCC(=O)Nc2ccc(C(=O)/C=C/c3cc(OC)c(OC)c(OC)c3)cc2)nnc1-c1cc(-c2ccc(S(N)(=O)=O)cc2)nc2ccccc12,100%,100%,90.3%,77.1%,141%,93.8%,72.2%,97%,29.5%,59.7%,28.1%,4.9% (active),57.2%,123%,83.7%,111%,80.4%,81.1%,108%,103%
